Results taken from PubChem BioAssay (NCI).
The panel holds about 79,000 compounds, 15% with a hit somewhere; the sample as a whole holds those more often. No stated cut-off is given here; in the data, active means growth inhibition above about 70%; inactive means the rest.

Assays:
[1] = NCI Yeast Anticancer Drug Screen. Data for the rad50 strain (AID 155);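 further: 0% = growth of vehicle-only cultures of the same strain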; settings: S. cerevisiae rad50 strain growth inhibition; at 50.0 µM; active compounds read high
How it was run: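 A DNA repair-deficient yeast mutant serves as the test organism; compound-induced growth inhibition is calculated against vehicle-treated cells.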

[2] = NCI Yeast Anticancer Drug Screen. Data for the mec2-1 strain (AID 157); settings: S. cerevisiae mec2-1 strain, at 50.0 µM, active compounds read high
How it was run: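 mec2-1 yeast strain, carrying an alteration in DNA damage repair or cell cycle control, was exposed to compounds; growth inhibition was measured relative to vehicle-treated controls.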

[3] = NCI Yeast Anticancer Drug Screen. Data for the sgs1 mgt1 strain (AID 161);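 further: 0% = growth of cultures given vehicle only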; settings: S. cerevisiae sgs1 mgt1 strain, at 50.0 µM, active compounds read high
How it was run: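 Growth of a repair-deficient yeast mutant was monitored after compound treatment and expressed as inhibition relative to vehicle-treated cultures.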

[4] = NCI Yeast Anticancer Drug Screen. Data for the cln2 rad14 strain (AID 165);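 further: 0% = growth equal to vehicle treated cultures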; settings: S. cerevisiae cln2 rad14 strain, at 50.0 µM, active compounds read high
How it was run: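 Yeast carrying cln2 and rad14 alterations (cell cycle control and DNA damage repair) were exposed to compounds. Growth inhibition was measured against vehicle-treated controls.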

[5] = NCI Yeast Anticancer Drug Screen. Data for the bub3 strain (AID 167); settings: S. cerevisiae bub3 mutant strain, at 50.0 µM, active compounds read high
How it was run: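 Inhibition values come from growth of compound-treated mutant yeast normalised to vehicle-treated controls.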

[6] = NCI Yeast Anticancer Drug Screen. Data for the mlh1 rad18 strain (AID 175); settings: S. cerevisiae mlh1 rad18 strain growth inhibition; at 50.0 µM; active compounds read high
How it was run: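 Growth inhibition of the yeast strain was measured after compound exposure and expressed relative to vehicle-treated controls. The strain carries defined defects in DNA damage repair.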

Measured: growth inhibition

Oc1c(CNCc2ccccc2)cc(CNCc2ccccc2)c(O)c1CNCc1ccccc1
inactive: [1] 5.3% | [2] 8.85% | [3] -4.8% | [4] 3.2% | [5] 17.3% | [6] -14.8%

CC1(C)OC2C(=O)OC(COCc3ccccc3)C2O1 (stereo unspecified)
inactive: [1] 16.7% | [2] 2.2% | [3] 4.25% | [4] 11.1% | [5] 8.5% | [6] 34%

C/C(CC(N)=O)=C1\C(=O)NN(c2ccccc2)C1=O
inactive: [1] 23.1% | [2] 26.4% | [3] 48.2% | [4] 7.3% | [5] 40% | [6] 36.4%

NC(=O)c1ccccc1[N+](=O)[O-]
inactive: [1] 3.75% | [2] -7% | [3] -16.4% | [4] 6.4% | [5] -16.1% | [6] -6.5%

NC(=S)NN/C=C(\C=Nc1ccccc1)[N+](=O)[O-]
inactive: [1] 8.15% | [2] -3.3% | [3] 4.15% | [4] 0.4% | [5] 0.15% | [6] 1%

O=C(c1ccccc1)c1ccccc1NCC(O)COc1cccc2ccccc12 (stereo unspecified)
inactive: [1] -7.5% | [2] -19.9% | [3] -21.9% | [4] -13.8% | [5] 5.55% | [6] -4.2%

Cc1noc2ncnc(NCCCN(C)C)c12
inactive: [1] 13.4% | [2] 4.3% | [3] -0.8% | [4] -6.95% | [5] 1.55% | [6] -0.9%

Cc1ccc(S(=O)(=O)n2cncc2CO)cc1
inactive: [1] -33.7% | [2] -26.8% | [3] -15.1% | [4] 7.55% | [5] 4.05% | [6] -10.7%

COC(=O)N1CCc2c(nc(N(C)CCO)[nH]c2=O)C1
inactive: [1] -0.55% | [2] -20.5% | [3] -47.2% | [4] -3.8% | [5] -30.1% | [6] -30.6%

CCC(=O)Oc1ccc(C(=O)O)cc1
inactive: [1] 6.2% | [2] -10% | [3] -12.1% | [4] -39.5% | [5] -26.5% | [6] 1.45%

O=C(Cc1ccccc1)NCc1ccccc1
inactive: [1] -1.7% | [2] -7.15% | [3] 13.9% | [4] -3.3% | [5] 2.55% | [6] 8.7%

Cc1cccc(NC(=O)Nc2ccccc2Cl)c1C
inactive: [1] 11.2% | [2] 5.15% | [3] 0.65% | [4] -3.65% | [5] -2.3% | [6] -9.45%

NCCCCCC(CCN)SCC1OC(n2cnc3c(N)ncnc32)C(O)C1O (stereo unspecified)
inactive: [1] 17.6% | [2] -2.45% | [3] -5.1% | [4] -7.45% | [5] -0.95% | [6] 25.9%

CCOC(=O)NC(Nc1cccc(C(F)(F)F)c1)(C(F)(F)F)C(F)(F)F
inactive: [1] 1.45% | [2] -10.3% | [3] -38.5% | [4] 7.7% | [5] -15.6% | [6] -3.3%

O=C1NC(=O)C(c2ccc(O)cc2)N1 (stereo unspecified)
inactive: [1] -21.1% | [2] -14.8% | [3] -4.6% | [4] -30.9% | [5] 0.2% | [6] -10.2%

CC1=NC(C(=O)O)C(C)(C)S1 (stereo unspecified)
inactive: [1] 2.6% | [2] -8.3% | [3] -22.2% | [4] -0.95% | [5] -3.4% | [6] -6%

COCCCC(NC(=O)C(CC(C)C)NC(=O)OCc1ccc(OC)cc1)C(=O)OC (stereo unspecified)
inactive: [1] -9.6% | [2] -12.9% | [3] -2.25% | [4] 6.6% | [5] -9.1% | [6] 7.8%

CCNS(=O)(=O)c1ccc2c(c1)nc(C)n2CC
inactive: [1] 16.4% | [2] -27.6% | [3] -3.5% | [4] 13.1% | [5] 23.6% | [6] 11.5%

c1ccc(C(Sc2ncnc3nc[nH]c23)c2ccccc2)cc1
inactive: [1] 15% | [2] 13.2% | [3] -3.85% | [4] -22.5% | [5] 18.1% | [6] 0.1%

CC([O-])=C1C(=O)c2ccccc2C1=O.CC([O-])=C1C(=O)c2ccccc2C1=O.CC[O-].CC[O-].[Ti+4]
inactive: [1] 19.4% | [2] 27.6% | [3] 55.4% | [4] 29% | [5] 37.8% | [6] 36.5%

COc1ccc(/C=C2/C(=O)N=C(NC(C)=O)N2C)cc1OC
inactive: [1] -13.8% | [2] -14.2% | [3] -13.7% | [4] -2.1% | [5] 4.7% | [6] 4.55%
